PubChem BioAssay AID1035470 (Broad Institute, 2014)
Hit rate of the full screen: of about 1,800 compounds, fewer than 10 were called active. Another 16% or so got no clear call; they are omitted.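 The calls were made as follows: active = compound lowering the normal-ribosome reporter at least twice as much as the humanized-ribosome reporter, growth loss under a set limit; inconclusive = no clear call, values can overlap the other calls; inactive = the rest.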 The list is a sample of the results. Entries with a potency or affinity are not part of this list.

Test: E. coli strain growth, wild-type against G2058 humanized RFP mutant – G2058 mutant RFP vs wild-type GFP, cherry-pick, two tests, dose response (AID 1035470)
Conditions: E. coli WT-GFP vs G2058-humanized RFP, fluorescence, 24 h; series mostly up to 50 µM; activity change, negative = inhibition: at the top concentration

Activity change, negative = inhibition, inactive:
Cn1c(SCC(=O)Nc2ccccc2-c2ccccc2)nnc1-c1ccco1 -4.34
O=C(CCCOc1ccccc1)NCCc1nc2ccccc2[nH]1 -0.129
O=C(Cc1cccc(NC(=O)C2CCN(C(=O)C3CCCCC3)CC2)c1)Nc1cccc(C(=O)N2CCCC2)c1 -6.01
COc1ccc(-c2noc(=O)n2Cc2ccccc2Cl)cc1 4.24
CN1CCSc2ccc(C(=O)Nc3cccc(F)c3)cc21 -9.02
CC(C)c1ccc(-c2nc3ccccc3s2)cc1 2.01
Cc1ccc(-n2cc(CNCCN3CCOC3=O)c(-c3ccc(F)cc3)n2)cc1 11.8
Cc1ccc(NC(=O)c2ccc3ncsc3c2)cc1S(=O)(=O)N(C)C 5.11
CN(Cc1ccc([N+](=O)[O-])cc1)c1ccccc1 -8.41
COc1ccc(CN2CCNC(=O)C2CC(=O)NCCCC2CCCC2)c(C)c1C (stereo unspecified) 0.654
O=C1CCCCC1Nc1ccc(Br)cc1 (stereo unspecified) -10.6
C[C@@H]1CCCCO[C@@H](CN(C)C)[C@@H](C)CN([C@H](C)CO)C(=O)c2cc(NC(=O)Nc3cccc4ccccc34)ccc2O1 25
COc1ccc(NC(=O)CSc2n[nH]c(-c3ccncc3)n2)c([N+](=O)[O-])c1 -4.21
Brc1ccc(Nc2ncnc3[nH]ncc23)cc1 -3.7
Cc1cccc(-c2ccc([C@@H]3[C@@H](CO)N4CCCCN(S(=O)(=O)c5ccccc5C)C[C@H]34)cc2)c1 -11.1
C[C@@H]1CN([C@@H](C)CO)S(=O)(=O)c2ccc(Br)cc2O[C@H]1CN(C)C(=O)c1ccccc1 -10.1
Cc1cc(C)c(OCCN(C)Cc2ccccc2)c(Br)c1 -12.5
C[C@@H](Nc1nc(-c2ccccc2)nc2c1oc1ccccc12)C(=O)O -7.93
CCOC(=O)c1ccc(NC(=O)c2ccc(OC(C)C)c(OC)c2)cc1 -18.6
O=C(C[n+]1ccc(Cc2ccccc2)cc1)Nc1ccc([N+](=O)[O-])cc1Cl -9.82
O=C(OCC1COc2ccccc2O1)c1ccccc1F (stereo unspecified) -7.69
O=C(Nc1ccc(-c2nnc3n2CCCCC3)cc1)c1cc2ccccc2o1 -22.2
COc1cccc(NC(=O)c2ccc(-c3ccc([N+](=O)[O-])cc3)o2)c1 -18.6
COc1ccc(NC(=O)c2cccc(Oc3ccc([N+](=O)[O-])cc3Cl)c2)cc1 -9.48
O=C1CSC(c2cccnc2)N1Cc1ccc(Cl)c(Cl)c1 (stereo unspecified) -1.51
COc1ccccc1NC(=O)N1CCCCN2[C@@H](CO)[C@H](c3ccc(C#Cc4ccccc4)cc3)[C@@H]2C1 -7.55
C#CC(C)(C)NC(=O)c1ccc(-c2ccccc2F)cc1 -16
CS(=O)(=O)Nc1ccccc1C(=O)NCCSc1ccccc1 -4.79
COc1ccc(-c2cc(C(=O)O)nc3ccc4ccccc4c23)cc1OC -13
Oc1ccc(-c2csc(Nc3ncccn3)n2)cc1 -19.3
CN(C)S(=O)(=O)c1ccc2oc(SCC(=O)NCC(F)(F)F)nc2c1 14.7
